# From publication PMC10163288
# A selection follows. The true hit rate is not given. A number with no mark means an inactive call.
# B1: il2ra_site1_1z92_normal_mot_HHH_b1_04329_000000069_0001_1_19_H_._HHH_b2_03912_0001_0000100007_0000001_0_af2pred_0001_af2pred_1 (protein)
# chain: SSSSIELIRFADEVVLRLAEEYKLSDEDAQYLAEVAIELIRRGYSEEEIEEILQEEAEKLSSSSS
# B2: il2ra_site2_2erj_sap_19_mot_HHH_b2_00505_000000221_0001_1_17_H_._HHH_b1_08169_0001_0000200013_0000001_1_0001 (protein)
# chain: SSSSSEWLHRSYKLANELMHLLARGDEEEFERLVEEIEKFAEERDNKVLKEIVESLHRLFNSSSS
# B3: il2ra_site1_2b5i_normal_mot_HHH_b2_04910_000000118_0001_1_19_H_._HHH_b1_07294_af2_0001_0000100005_0000001_0_af2pred_dldesign_0_af2pred (protein)
# chain: SSSSSSKEALELFLKANEAYQAGNYEEAKKLLEEALEKAKAAGMTALVKMIESALESLSSSSSSS
# B4: il2ra_site1_3nfp_sap_20_mot_HHH_b2_00213_000000088_0001_1_18_H_._HEEHE_0331_af2_0001_0000400039_0000001_0_0001_af2pred_dldesign_0_af2pred (protein)
# chain: SSSSSLRKELERLLKKAYETGKKNDKEKLKKLLEEALKLAKENKAKLSVKFLERALKQLKSSSSS
# B5: il2ra_site1_1z92_normal_mot_HHH_b1_04604_af2_000000029_0001_42_56_H_._HHH_b2_07020_af2_0001_0000300012_0000001_0 (protein)
# chain: SSSSSSDVIELALRLARALRRGDEEEVQELLEELKRYAEERDNRAAREIAERIEKHLGSSSSSSS
# B6: il2ra_site1_1z92_sap_15_mot_e1ae4cb039f7b6770b9307eb87230ce5_0001_000000230_0001_37_51_H_._22eb9e4dad251339c268dc73c902281b_0001_0001_0000100004_0000001_0_0001_ … (protein)
# chain: SSSSSSERDARIVVELAVRAAGLSEEQQEELERLAKELLEEGYSFEEIARILDKLALELGSSSSS
# B7: il2ra_site2_2erj_sap_13_mot_HHH_b2_06689_af2_000000039_0001_18_34_H_._HHH_b1_05500_af2_0001_0000100002_0000001_0_0001 (protein)
# chain: SSSSSEELHRLYELAVELLRAVAEGDEELVREILEEVEELAERADSENVKELIENLHRLFNSSSS
# B8: il2ra_site1_2b5i_normal_mot_HHH_b1_02271_000000068_0001_1_16_H_._HHH_b2_05772_0001_0000400026_0000001_0_af2pred_dldesign_0_af2pred (protein)
# chain: SSSSSPELKRLVEEALRRAEAAKAAGRVREALEILNAAHKKADEADDEELSDELEAKAKELSSSS
# B9: il2ra_site1_1z92_sap_10_mot_d8cfa582855fb05d91e09f57594ab115_0001_1_000000067_0001_37_51_H_._HEEHE_2450_0001_0000100007_0000001_0_0001 (protein)
# chain: SSSSSEAERAFELIREIDEVIREGDEEEAKRLLEELRRLAEERNSPTMKRLLELLEEALEGSSSS
# B10: il2ra_site2_2erj_normal_mot_6bd1339e93f6fdda22195c76da45ec5d_0001_000000136_0001_37_51_H_._ems_3hC_696_0001_0000700021_0000001_0_af2pred_0001_af2pred (protein)
# chain: LEEDILRAFRIAVELLEKFRDDPEIERLVLEASLELTEAIEENDEEKIERVIEKIEEIKEEADSS
# B11: il2ra_site2_3nfp_sap_19_mot_HHH_b1_03376_000000004_0001_41_55_H_._88162e6262ef81793ed720f4f561f318_0001_0001_0000800035_0000001_0_0001_af2pred_0001_1_af2pred_sw … (protein)
# chain: SSDEEQEESEELKELIREALEKNDDEKLRKLIKEAASFALQLNDEELLEFASEARALLAKLRLSS
# B12: il2ra_site1_1z92_normal_mot_922575b2e9738a49cb663a995786872c_0001_af2_000000234_0001_18_32_H_._09c2afe89fb4cbada1505b3a46965288_0001_af2_0001_0000100006_0000001 … (protein)
# chain: GPEQELEELEEELGDPREAIRLLLEELEEESGDPELARQFLKIEIKRLFNVPPEEAERLLREAEK
# B13: il2ra_site1_3nfp_normal_mot_HHH_b1_04931_000000291_0001_38_56_H_._5fa2c1a30f04debedfe40931e4d0b367_0001_af2_0001_0000700055_0000001_0 (protein)
# chain: DVRFLLEAARFAGDELVVEVAEKLEELREEDPDDQEVKELVQKLLQLLAKDPEEAKKLAEELKRR
# B14: il2ra_site1_3nfp_normal_mot_ems_3hC_3_0002_000000237_0001_23_41_H_._971380201c9414114138cf1fdc40c0f4_0001_1_0001_0000300014_0000001_0_af2pred_0001_af2pred (protein)
# chain: SLAEELVEEIEEKGLPPEEIEKLIREILKRIGDPEEAREFFEELMRLAAKNRNEELLEAIKLVLR
# B15: il2ra_site1_3nfp_sap_10_mot_HHH_b2_00770_af2_000000063_0001_1_19_H_._HHH_b2_07788_0001_0000400012_0000001_0_0001 (protein)
# chain: NEEARRLAEAIARGDPRVEELIEELVEELKRKGDPDLRHALKALARMARSFGNPELAEELERLLK
# B16: il2ra_site1_1z92_normal_mot_HHH_b1_07828_af2_000000107_0001_18_34_H_._HHH_b1_02447_af2_0001_0000300012_0000001_0 (protein)
# chain: SSSSDLEEAIEILLQAIRRAIEAGNEKAAERFIEFAKEQIEDSGDPELERILRELEELLRSSSSS
# B17: il2ra_site1_2b5i_normal_mot_HHH_b1_02271_000000068_0001_1_16_H_._HHH_b1_08003_0001_0000900024_0000001_0_af2pred_dldesign_0_af2pred (protein)
# chain: SSSSSDKKAEVERLIEEAERLYKAGKRREALEKLNEAKKLADAADDEELEDKIEELAKKISSSSS
# B18: il2ra_site1_3nfp_sap_13_mot_0eddeacbb14b769e73e254714f31e2f9_0001_af2_000000052_0001_37_51_H_._3685a7fc0315cffcf770f862f50b42b9_0001_1_0001_0000400028_0000001_0 … (protein)
# chain: SDLEEEVRELIELIKEFAEERNSPVAKLYAELLEEAARRAEERNDERSLRYVLRSARLALRSGSS
# B19: il2ra_site1_1z92_sap_18_mot_HHH_b1_00368_000000203_0001_23_39_H_._d7cfadeb27be910639eb6e95e3396c32_0001_af2_0001_0000300014_0000001_0_0001 (protein)
# chain: SSSSDEELEERVKQFAEELVKELGLDEHAREALEKDAEAAVRLGFSERSIKLALERAARRASSSS
# Target: il2ra, P01589
# Sequence (P01589 whole entry): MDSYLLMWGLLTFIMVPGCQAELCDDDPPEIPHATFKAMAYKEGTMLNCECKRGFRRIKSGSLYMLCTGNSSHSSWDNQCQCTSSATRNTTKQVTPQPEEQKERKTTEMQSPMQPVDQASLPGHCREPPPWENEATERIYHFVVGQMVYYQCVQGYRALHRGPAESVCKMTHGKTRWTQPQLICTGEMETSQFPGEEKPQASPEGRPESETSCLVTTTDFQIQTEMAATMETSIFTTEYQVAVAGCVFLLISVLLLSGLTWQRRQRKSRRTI
# Assay: yeast display titration
row,Binder,apparent Kd
1,B1,no binding seen
2,B2,no binding seen
3,B3,no binding seen
4,B4,> 1470 nM
5,B5,no binding seen
6,B6,no binding seen
7,B7,no binding seen
8,B8,no binding seen
9,B9,no binding seen
10,B10,no binding seen
11,B11,no binding seen
12,B12,no binding seen
13,B13,no binding seen
14,B14,no binding seen
15,B15,no binding seen
16,B16,no binding seen
17,B17,no binding seen
18,B18,no binding seen
19,B19,no binding seen
